An excerpt weighted towards active compounds, which were near 2.4% of everything screened.
Pol kappa inh = blocks human DNA polymerase kappa activity | Potency, µM (series often up to 107 µM), inactives show at the highest dose activity, negative = inhibition, hits mostly inhibitors | Q9UBT6 | purified Pol kappa, fluorescent DNA synthesis assay, 10 min | 400,000 tested, 0.53% active; note: % is set by controls: 0 for no effect and ±100 for the full control effect
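Kinetic fluorescence readout at 0 and 10 min followed reaction start with substrate at 50 nM final. Beforehand, enzyme (10 nM Pol kappa) stood 15 min with compound at room temperature; buffer-only wells were negative controls.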
Pol iota inh = blocks human DNA polymerase iota activity; Q9UNA4; Pol iota fluorescent replication assay, 10 min; Potency, µM (top dose mostly 115 µM), without a hit: at the highest dose activity, negative = inhibition, most hits filed as inhibitors; 390,000 tested, 1% active; AID 588590
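Fluorescent replication assay read twice, at 0 min and 10 min after adding 50 nM (final) substrate. Enzyme (10 nM) and compounds were first incubated 15 min at room temperature; enzyme-free buffer wells were negative controls.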
POLH inh = DNA polymerase eta (human) inhibition | AID 588591 | recombinant Pol eta, fluorescent DNA replication assay | 390,000 tested, 1.2% active | Potency, µM (titrated, usually from 114 µM), without a hit: top-dose activity change, negative = inhibition, usual class: inhibitors; note: % is set by controls: 0 for no effect and ±100 for the full control effect
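Pol eta (10 nM) was preincubated with compounds for 15 min at room temperature, after which fluorescent replication substrate (50 nM final) was added to start the reaction. Fluorescence was read kinetically at 0 and 10 min.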
WRN inhibitor = WRN helicase (human) inhibition | Q14191 | WRN helicase unwinding, fluorescent forked duplex, kinetic | Potency, µM (series often up to 114 µM), without a hit: top-dose activity change, negative = inhibition, actives largely listed as inhibitors | 360,000 tested, 0.46% active | AID 651768; note: % is set by controls: 0 for no effect and ±100 for the full control effect; nearly all actives have a fitted effect of over 55% in size
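Screening of the MLSMR collection measured strand separation of a quenched forked DNA duplex (100 nM) by 20 nM WRN with 2 mM ATP, all final. Compounds were preincubated with enzyme 15 min at room temperature.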
FEN1 inh = blocks human flap endonuclease 1; P39748; Recombinant FEN1 flap cleavage, fluorescence, 15 min; Potency, µM (highest dose often 114 µM), for inactives: at the top dose activity change, negative = inhibition, hits mostly inhibitors; 390,000 tested, 0.35% active; AID 588795; note: % is set by controls: 0 for no effect and ±100 for the full control effect; nearly all actives have a fitted effect of over 65% in size
Target sequence (P39748 whole entry, looked up): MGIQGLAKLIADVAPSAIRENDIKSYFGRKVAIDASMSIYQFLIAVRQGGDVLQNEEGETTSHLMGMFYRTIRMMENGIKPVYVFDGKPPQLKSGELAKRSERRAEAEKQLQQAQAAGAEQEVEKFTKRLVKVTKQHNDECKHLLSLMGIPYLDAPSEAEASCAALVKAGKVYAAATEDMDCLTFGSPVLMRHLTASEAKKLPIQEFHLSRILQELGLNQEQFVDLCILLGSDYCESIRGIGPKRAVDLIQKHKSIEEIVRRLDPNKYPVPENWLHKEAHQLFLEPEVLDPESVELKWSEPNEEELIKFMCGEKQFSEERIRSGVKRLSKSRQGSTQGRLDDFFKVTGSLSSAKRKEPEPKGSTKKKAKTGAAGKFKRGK
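Steps: FEN1 (10 nM) dispensed; compound added by pin tool; 15 min at room temperature; substrate added to 50 nM final; reads at 0 min and 15 min; data normalized and fitted (four-parameter Hill).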
Pol beta inh = inhibitors of human DNA polymerase beta. P06746. Pol beta primer extension/strand displacement, fluorescence kinetic. Potency, µM (titrated, usually from 114 µM), inactives show at the top dose activity change, negative = inhibition, hits mostly inhibitors. 340,000 tested, 1.3% active; note: % is set by controls: 0 for no effect and ±100 for the full control effect
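Values derive from four-parameter Hill fits of normalized kinetic data: reads at 0 and 10 min following addition of 50 nM substrate to 10 nM Pol beta preincubated 15 min with compound.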
Starred values were filed as active, the others as inactive; ! = not confirmed by another sample; [ ] = dose if it differs, or a comment. Calls come from the whole dose curve; as a rule, active = well fitted curve in the direction sought with a large enough effect; inconclusive = small, poorly fitted or top-dose-only effect, or another doubt; inactive = no such curve, though single readings can be large; an effect the other way counts as inactive or inconclusive. Potency is the fitted concentration of half-maximal effect.

`Cc1ccccc1-n1nc2c(c1NC(=O)c1c(-c3ccccc3Cl)noc1C)CSC2` gave Pol kappa inh -15.1%, Pol iota inh 79.4µM*, POLH inh 10.3%, WRN inhibitor -12.7%, FEN1 inh inconclusive and Pol beta inh 25.1%.
`COC(=O)CCC(=O)OC1(C)C(=O)C2=CN(CCc3ccccn3)C(c3ccc(OC)cc3)=CC2=C(Br)C1=O` (stereo not drawn) gave Pol kappa inh -16.1%, Pol iota inh inconclusive, POLH inh 31.6µM*, WRN inhibitor -8.4% and FEN1 inh -14.2%.
For Cn1c(SCC(=O)NCc2ccco2)nnc1-c1ccc(S(=O)(=O)N2CCOCC2)cc1 the results were Pol kappa inh -24.0%, Pol iota inh 100µM*, POLH inh inconclusive, WRN inhibitor -27.3%, FEN1 inh 3.0% and Pol beta inh inconclusive.
`CCCOc1ccc(C(=O)Nc2ccc(NC(=O)c3ccccc3)c(Br)c2)cc1` gave Pol kappa inh 8.9%, Pol iota inh 32.0%, POLH inh 4.5%, FEN1 inh 2.0% and Pol beta inh 13.9%.
Screening O=C(O)CCCN1C(=O)/C(=C/c2ccncc2)SC1=S returned Pol kappa inh -13.9%, Pol iota inh inconclusive, POLH inh -4.4%, WRN inhibitor -2.3%, FEN1 inh -4.2% and Pol beta inh -3.4%.
Screening O=C(COc1cccc2cccnc12)N/N=C/c1ccccc1O returned Pol kappa inh -13.9%, Pol iota inh 4.1%, POLH inh -16.8%, WRN inhibitor inconclusive, FEN1 inh 1.4% and Pol beta inh 31.6µM*.
`CCOC(=O)c1ccc(NC(=O)c2c(NCc3cc(OC)c(OC)cc3OC)sc3c2CCCC3)cc1` gave Pol kappa inh -12.2%[60.1 µM], Pol iota inh -8.2%, POLH inh -6.1%, FEN1 inh -10.8% and Pol beta inh -25.8%.
Screening CCOC(=O)C1=C(C)OC(=Cc2ccccc2)C1=O returned POLH inh -26.5% and WRN inhibitor -11.5%.
For CCN(CC)C(=O)CC(c1ccc2c(c1)OCO2)c1c(OC)cc(OC)c2ccc(=O)oc12 (stereo not drawn) the results were Pol kappa inh 79.4µM*, Pol iota inh 89.1µM*, POLH inh 35.5µM*, WRN inhibitor -1.0%, FEN1 inh -1.2% and Pol beta inh 50.1µM*.
COc1ccc(-c2ccccc2C2C3C=CCCC3(C)C(=O)N2Cc2ccccc2)cc1 (stereo not drawn) was read as Pol kappa inh -1.0%, Pol iota inh -3.8% and FEN1 inh -6.3%.
Screening Cc1ccc(/C=C/c2onc(C)c2S(=O)(=O)N2CCC(C(=O)N(CCC(C)C)Cc3ccco3)CC2)cc1 returned Pol kappa inh -10.1%[60.1 µM], Pol iota inh -3.7%, POLH inh 0.3%, FEN1 inh -12.0% and Pol beta inh 21.3%.
`N#C/C(=C\c1ccc(O)c(O)c1)C(=O)NCCCc1ccccc1` gave Pol kappa inh inconclusive, Pol iota inh inconclusive, POLH inh 15.8µM*!, WRN inhibitor inconclusive, FEN1 inh 0.5% and Pol beta inh inconclusive.
CCOC(=O)c1cn2ccc(C)cc2n1 was read as Pol kappa inh -5.8%, Pol iota inh 11.7%, POLH inh -16.6%, WRN inhibitor 6.2%, FEN1 inh 2.8% and Pol beta inh inconclusive.
`O=C(NCCN1CCN(C(=O)NC2CCCCC2)CC1)NC1CCCCC1` gave Pol kappa inh 0.4%, Pol iota inh -1.1%, POLH inh 0.9%, WRN inhibitor 6.5%, FEN1 inh 4.8% and Pol beta inh -1.4%.
Screening COc1ccccc1/C=C/c1cnccn1 returned Pol kappa inh 2.0%, Pol iota inh -4.0% and FEN1 inh 6.1%.
For O=c1ccc2cc(S(=O)(=O)NCc3ccc(Cl)cc3)ccc2[nH]1 the results were Pol kappa inh inconclusive, Pol iota inh inconclusive, POLH inh 2.6%, FEN1 inh 8.9% and Pol beta inh 11.2µM*.
`COc1ccc(NC(=O)CSc2nc3c(oc4ccccc43)c(=O)n2-c2ccccc2)cc1OC` gave Pol kappa inh -2.7%, Pol iota inh 5.2%, POLH inh -10.2%, FEN1 inh 10.9% and Pol beta inh -0.7%.
